# Screen size: about 340,000 compounds; about 6,400 (1.9%) were called active. Not shown: some 4% with an inconclusive outcome. Calls follow the shape of the dose curve; as a rule, active = well fitted falling curve with a large enough effect; inconclusive = small, poorly fitted or top-dose-only effect; inactive = no such curve, though single readings can be large or run the other way. The full list was thinned out, with actives kept by preference.
# Target: ATP-dependent Clp protease proteolytic subunit (Bacillus subtilis (strain 168)) (UniProt P80244)
# Test: qHTS Assay for Activators of ClpP; also: the source files actives as falling curves though it sought activators and does not explain the sign; nearly all actives have a fitted effect of over 65% in size
# Details: purified B. subtilis ClpP, FRET peptide cleavage, 20 min; series mostly up to 57.5 µM; activity change, negative = active: at the top concentration
# Description: The Clp protease proteolytic subunit (ClpP) is the core unit of the Clp complex belonging to the peptidase family S14 that hydrolyzes protein into small peptides in the presence of ATP and magnesium. It is ubiquitously expressed and is the major protease in bacteria. […] Unlike common antibiotics that simply interfere with the essential enzyme activity, ADEP binding activates the ClpP core in the absence of the regulatory Clp-ATPases leading to uncontrolled proteolysis and eventually cell death. Activators binding to the docking site on ClpP can also block formation of the ClpXP and ClpA/C-P holoenzyme complexes interfering with the normal biological functions of ClpP and thus have the potential to become new anti-microbials.
# To identify activators of ClpP, a FRET based quenching reversal assay was developed using a purified B. subtilis ClpP and a decapeptide substrate (FRET-FV). The FRET-FV is tagged with a fluorescent molecule amino benzoic acid (donor) at the N-terminus and a nitrotyrosine quencher (acceptor) at the C-terminus. FRET-FV cleaves upon activation of ClpP with ADEP treatement and reverses the quenching effect of the nitrotyrosine causing an increase in fluorescence emission signal at 430nm. This assay was used to screen the Molecular Libraries Small Molecule Repository (MLSMR).
# NIH Molecular Libraries Probe Production Centers Network [MLPCN]
# NIH Chemical Genomics Center [NCGC]
# Assay Submitter (PI): Michael Maurizi, National Cancer Institute
# Two and a half microL/well of purified enzyme solution (final concentrations 10 microg/mL B. subtilis ClpP in 100 mM Tris/HCl pH8, 100 mM KCl, 0.05% low protease BSA, 2.5% glycerol, 0.01% Tween-20 buffer) was dispensed into 1536-well assay plates (Greiner, black solid, medium-binding plates) with Aurora Discovery BioRAPTR Flying Reagent Dispenser (FRD, Beckton-Dickenson). Compound solution (23 nL) was transferred to the assay plate using Kalypsys pin tool equipped with a 1536-pin tool. […] FRET signals at time 0 and after 20 min room temperature incubation were obtained using the PerkinElmer Envision plate reader with 320nm excitation and 430nm emission filters. Delta FRET value (Time 20 - Time 0) was calculated and normalized to the delta FRET value of positive control ADEP (5.8 microM final concentration) and negative control DMSO and no enzyme wells.
# Potency is read from the fitted curve at half-maximal effect.
# Sequence of ATP-dependent Clp protease proteolytic subunit (Bacillus subtilis (strain 168)) (P80244 whole entry, looked up): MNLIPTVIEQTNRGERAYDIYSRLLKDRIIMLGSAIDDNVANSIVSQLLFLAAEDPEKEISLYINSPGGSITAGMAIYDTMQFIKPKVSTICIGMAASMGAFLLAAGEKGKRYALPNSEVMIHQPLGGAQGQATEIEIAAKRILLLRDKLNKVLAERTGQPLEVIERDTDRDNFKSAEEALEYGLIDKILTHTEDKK
Compound,"activity change, negative = active",Potency
COC(=O)c1[nH]c2ccccc2c1NC(=O)CN1CCCc2ccccc21,-18.7% (inactive),
Cc1nnc(SCC(=O)NCCOc2ccc(Cl)cc2)n1-c1ccccc1,-4.45% (inactive),
CCOC(=O)c1cc(-c2sc(NC(=O)c3ccccc3)nc2C)n(CCO)n1,-0.801% (inactive),
CCCCC[C@@H]1C=C(C(=O)OCC)[C@H](c2ccccc2)N1S(=O)(=O)c1ccc(C)cc1,-13.2% (inactive),
Fc1ccc(CSc2nc(NCc3ccccc3)c3ccccc3n2)cc1,0.545% (inactive),
CC1(c2cccc(Br)c2)NC(=O)N(CC(=O)NCCC2=CCCCC2)C1=O (configuration not stated),2.55% (inactive),
COc1ccc(Cn2c(=O)[nH]c3cc(C(=O)N4CCN(C(=O)c5ccco5)CC4)ccc3c2=O)cc1,-8.08% (inactive),
COc1ccc(C(=O)C(OP(=O)(OC)OC)c2ccccc2OC)cc1 (configuration not stated),-1.26% (inactive),
COc1cc(F)ccc1-c1cc(C(=O)NCC2CCCCC2)[nH]n1,-1.75% (inactive),
Nc1nc2c(ncn2[C@@H]2O[C@H](CNS(=O)(=O)N3CCc4ccccc4C3)[C@@H](O)[C@H]2O)c(=O)[nH]1,-0.922% (inactive),
CCN(CC)CCNC(=O)CCCCCn1c(=O)[nH]c2cc(C(=O)OC)ccc2c1=O,,28.2 µM (active)
Cc1ccc(NC(=S)NC(=O)/C=C/c2ccc(Cl)cc2)cc1,-2.53% (inactive),
COc1cc(NC(=O)c2cccs2)ccc1NC(=O)c1ccccc1Cl,,14.1 µM (active)
Cc1ccccc1CN1C(=O)CSCC1(C)C(=O)Nc1c(C)cccc1C (configuration not stated),3.88% (inactive),
CN(Cc1ccccc1)C(=O)c1cc2c(=O)n(C)c3ccccc3c2s1,-25.1% (inactive),
CCOC(=O)N1CCC(NC(=O)C(C)n2c3ccccc3c3cnn(C)c(=O)c32)CC1 (configuration not stated),,28.2 µM (active)
CCOC(=O)[C@]12CCCC=C1N(CCC1=CCCCC1)C(=O)[C@H](CC(=O)N1CCN(C(=O)c3ccco3)CC1)C2,-1.83% (inactive),
CN(CCC#N)c1ccc(C=O)cc1,-10.3% (inactive),
CCCCCn1nnnc1C1c2ccccc2C(=O)N1Cc1ccco1 (configuration not stated),-1.36% (inactive),
COCCCNC(=O)Cn1cc(C(=O)C2CC2)c2ccccc21,0.52% (inactive),
CCC(=O)N1CCCC1(C)C(=O)Nc1ccc2c(c1)CCN2C(C)=O (configuration not stated),-1.31% (inactive),
CCC1OC(C2CC2)CC2=C1C(=O)OC(C)(C)O2 (configuration not stated),1.84% (inactive),
O=C(NCCCc1ccccc1)c1ccc2c(c1)sc1nc(-c3ccc(F)cc3)cn12,4.44% (inactive),
CCOc1ccc(S(=O)(=O)NCCC(=O)NCC2CCCO2)cc1 (configuration not stated),-0.322% (inactive),
COc1ccc2c(CN3CCN(S(=O)(=O)c4cccs4)CC3)cc(=O)oc2c1,-14.2% (inactive),
O=C(C=CC(=O)Nc1ccc(F)cc1F)Nc1ccc(F)cc1F,0.87% (inactive),

Compound,"activity change, negative = active",Potency
CCC(O)CNc1nc(-n2nc(C)cc2C)nc2sc3c(c12)CC(C)(C)OC3 (configuration not stated),-5.09% (inactive),
O=C(/C=C/c1ccc(Cl)cc1)Nc1ccc(Br)cn1,,25.1 µM (active)
Cc1nn(CC(=O)O)c(=O)c2cc3cc(F)ccc3n12,,28.2 µM (active)
O=C(NCCc1ccccc1)c1cnc2sc(N3CCCC3)nn2c1=O,23.7% (inactive),
O=c1cc(CN2CCN(S(=O)(=O)/C=C/c3ccccc3)CC2)c2ccc(O)cc2o1,,10 µM (active)
Cc1cc2nn(-c3ccc(Cl)cc3)nc2cc1NC(=O)C(C)C,-12.7% (inactive),
CC1Cc2[nH][nH]c(=O)c2C(C2CC2)O1 (configuration not stated),0.813% (inactive),
O=C(Nc1ccc(N2CCOCC2)cc1)c1cccc2c(-c3ccc(F)c(F)c3)coc12,24.2% (inactive),
Cc1c(C(=O)OCC(=O)N(CCC#N)c2ccccc2)oc2c1ccc1ccccc12,,25.1 µM (active)
CN(C)C1CN(Cc2cn(Cc3ccccc3)nn2)S(=O)(=O)C1 (configuration not stated),1.81% (inactive),
C#Cc1cc(N2CCN(C(=O)c3ccoc3)CC2)n2nc(-c3cccc(Cl)c3)cc2n1,4.21% (inactive),
CCOC(=O)[C@]12CCCC=C1N(Cc1ccc(Cl)cc1Cl)C(=O)[C@H](CC(=O)N1CCCCC1)C2,3.33% (inactive),
CCC(=O)Nc1c(S(=O)(=O)c2ccccc2)c2nc3ccccc3nc2n1Cc1ccccc1,,14.1 µM (active)
COc1cc2[nH]c(=O)n(Cc3ccc(C(=O)NCc4ccc(C)cc4)cc3)c(=O)c2cc1OC,,10 µM (active)
CN(O)C(=S)c1ccccc1,,11.2 µM (active)
COC(=O)[C@@]12C[C@@H](CC(=O)NCc3cccc(C(F)(F)F)c3)C(=O)N(Cc3ccco3)C1=CCC(C)(C)C2,1.62% (inactive),
Cc1ccc(S(=O)(=O)NN=C2CC(C)(C)CC(=O)C2(C)C)cc1,-0.103% (inactive),
CCCNC(=O)c1cc2c(c(-c3cccc(-c4ccc(C#N)cc4)c3)n1)[C@@H](CCO)N(C(=O)CC)C2,-7% (inactive),
COc1ccc(C2OC(CCc3ccccc3)Cc3[nH]c(=S)[nH]c(=O)c32)cc1 (configuration not stated),4.97% (inactive),
CN(C)c1ccc(/C=C2\C=Cc3ccccc32)cc1Br,-1.58% (inactive),
COc1ccc(-n2nnnc2-c2nc3ccccc3s2)cc1,,28.2 µM (active)
CCOC(=O)c1cnc(COc2ccccc2Cl)[nH]c1=O,-13.7% (inactive),
CC1=C(C(=O)Nc2ccccc2)C(c2ccc(C)cc2)n2nc(SCc3ccccc3C)nc2N1 (configuration not stated),-3.48% (inactive),
c1ccc(CCc2ccccn2)cc1,-10.1% (inactive),
COc1nc(NCc2ccc(Cl)cc2)nc(OC)n1,-1.49% (inactive),
CN1C(=O)c2ccc(C(=O)Nc3ccc(Br)cn3)cc2C1=O,-1.62% (inactive),

# Reference: PubChem BioAssay AID651965 (National Center for Advancing Translational Sciences (NCATS), 2013)
